# In PMC7862700, “An all-to-all approach to the identification of sequence-specific readers for epigenetic DNA modifications on cytosine”:
# Legend:
# Test in all cases: DAPPL (digital affinity profiling via proximity ligation, sequencing); 10 mM Tris-HCl pH 7.5, 50 mM NaCl, 1 mM DTT, 4% glycerol, room temperature, 30 min; GST-TFs on glutathione beads, 16-mer random dsDNA library, 0.1% formaldehyde crosslink after washing; high values mean tight binding
# Conditions in all cases: protein: recombinant; tags: N-terminal GST; dsDNA, one strand shown
# ELK4 = target: T1, ELK4 (Homo sapiens, UniProt P28324-2 1-405)
# T1 sequence: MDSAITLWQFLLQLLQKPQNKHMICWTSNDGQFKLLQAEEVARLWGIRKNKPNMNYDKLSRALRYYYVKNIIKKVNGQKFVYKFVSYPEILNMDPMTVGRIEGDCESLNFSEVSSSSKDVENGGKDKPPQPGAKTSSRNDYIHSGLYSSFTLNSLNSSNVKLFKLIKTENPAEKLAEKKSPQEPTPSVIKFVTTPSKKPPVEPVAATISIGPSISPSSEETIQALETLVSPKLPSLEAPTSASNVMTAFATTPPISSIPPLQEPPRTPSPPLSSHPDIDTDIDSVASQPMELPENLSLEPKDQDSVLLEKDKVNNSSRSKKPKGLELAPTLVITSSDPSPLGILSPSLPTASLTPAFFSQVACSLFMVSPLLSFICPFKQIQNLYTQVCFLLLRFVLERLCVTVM
# Summary of the method: (§1)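 Human transcription factors were made in yeast as GST fusions, captured on glutathione beads and barcoded with DNA. With a tag-only sample included, the pool was incubated with 200 nmole of a random double-stranded 16-mer DNA library in Tris/NaCl/DTT/glycerol buffer at room temperature for 30 min, then crosslinked with 0.1% formaldehyde after washing, ligated by proximity, amplified and sequenced. For binding signal, each hexamer's read frequency for a factor is divided by its frequency for the tag-only sample.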
# ELF3 = target: T2, ELF3 (Homo sapiens, UniProt P78545 1-371)
# T2 sequence: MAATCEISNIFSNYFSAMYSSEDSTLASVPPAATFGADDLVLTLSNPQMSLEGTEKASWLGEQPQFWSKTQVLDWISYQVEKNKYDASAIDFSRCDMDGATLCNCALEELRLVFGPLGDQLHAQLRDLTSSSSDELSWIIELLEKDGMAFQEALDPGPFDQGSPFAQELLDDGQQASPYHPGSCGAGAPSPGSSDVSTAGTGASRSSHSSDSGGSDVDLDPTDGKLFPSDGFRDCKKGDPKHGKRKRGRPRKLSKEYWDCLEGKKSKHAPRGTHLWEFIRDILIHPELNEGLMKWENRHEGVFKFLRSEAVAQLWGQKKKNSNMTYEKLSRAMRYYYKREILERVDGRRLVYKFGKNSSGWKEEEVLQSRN
# Summary of the method: as §1
# ETV1 = ETV1 (Homo sapiens, UniProt P50549 1-477)
# Summary of the method: as §1
# ERF = target: T3, ERF (Homo sapiens, UniProt P50548 1-548)
# T3 sequence: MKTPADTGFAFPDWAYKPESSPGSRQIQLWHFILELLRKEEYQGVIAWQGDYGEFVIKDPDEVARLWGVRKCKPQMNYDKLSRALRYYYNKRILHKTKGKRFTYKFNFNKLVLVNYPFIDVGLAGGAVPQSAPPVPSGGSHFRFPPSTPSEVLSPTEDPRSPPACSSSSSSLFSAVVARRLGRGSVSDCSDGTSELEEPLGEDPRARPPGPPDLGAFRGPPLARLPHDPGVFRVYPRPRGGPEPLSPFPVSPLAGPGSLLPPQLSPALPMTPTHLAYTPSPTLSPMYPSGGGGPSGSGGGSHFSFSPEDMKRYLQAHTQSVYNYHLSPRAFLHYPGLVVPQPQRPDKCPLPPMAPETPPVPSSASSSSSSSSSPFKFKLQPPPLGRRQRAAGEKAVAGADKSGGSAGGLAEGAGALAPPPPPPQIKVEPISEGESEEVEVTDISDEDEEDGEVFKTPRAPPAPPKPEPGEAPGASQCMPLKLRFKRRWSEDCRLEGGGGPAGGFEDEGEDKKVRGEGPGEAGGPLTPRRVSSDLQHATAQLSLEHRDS
# Summary of the method: as §1
# ETV3L = target: T4, ETV3L (Homo sapiens, UniProt Q6ZN32 1-361)
# T4 sequence: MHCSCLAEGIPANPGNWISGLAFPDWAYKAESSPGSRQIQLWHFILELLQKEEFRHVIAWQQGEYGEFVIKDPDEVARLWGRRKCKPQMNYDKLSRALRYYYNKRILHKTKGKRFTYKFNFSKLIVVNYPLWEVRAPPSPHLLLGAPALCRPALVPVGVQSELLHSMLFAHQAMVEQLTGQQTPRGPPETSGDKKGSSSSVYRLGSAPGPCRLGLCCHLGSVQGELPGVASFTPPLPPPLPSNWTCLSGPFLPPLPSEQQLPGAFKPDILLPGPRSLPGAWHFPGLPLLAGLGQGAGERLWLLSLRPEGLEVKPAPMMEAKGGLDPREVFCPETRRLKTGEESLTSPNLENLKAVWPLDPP
# Summary of the method: as §1
# ETS2 = target: T5, ETS2 (Homo sapiens, UniProt P15036 1-469)
# T5 sequence: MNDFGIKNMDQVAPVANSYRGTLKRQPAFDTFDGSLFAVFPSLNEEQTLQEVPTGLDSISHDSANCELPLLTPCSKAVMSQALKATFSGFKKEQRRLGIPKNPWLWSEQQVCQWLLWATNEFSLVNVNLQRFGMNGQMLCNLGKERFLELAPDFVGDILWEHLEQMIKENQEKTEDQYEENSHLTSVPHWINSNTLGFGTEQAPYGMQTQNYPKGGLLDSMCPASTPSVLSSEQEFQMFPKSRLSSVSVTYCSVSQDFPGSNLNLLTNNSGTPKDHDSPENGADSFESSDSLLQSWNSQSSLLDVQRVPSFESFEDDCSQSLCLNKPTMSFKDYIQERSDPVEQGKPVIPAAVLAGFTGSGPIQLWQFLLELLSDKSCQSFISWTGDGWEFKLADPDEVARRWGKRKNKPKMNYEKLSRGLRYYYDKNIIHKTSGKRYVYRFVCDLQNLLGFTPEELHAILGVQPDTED
# Summary of the method: as §1
# SPDEF = target: T6, SPDEF (Homo sapiens, UniProt O95238 1-335)
# T6 sequence: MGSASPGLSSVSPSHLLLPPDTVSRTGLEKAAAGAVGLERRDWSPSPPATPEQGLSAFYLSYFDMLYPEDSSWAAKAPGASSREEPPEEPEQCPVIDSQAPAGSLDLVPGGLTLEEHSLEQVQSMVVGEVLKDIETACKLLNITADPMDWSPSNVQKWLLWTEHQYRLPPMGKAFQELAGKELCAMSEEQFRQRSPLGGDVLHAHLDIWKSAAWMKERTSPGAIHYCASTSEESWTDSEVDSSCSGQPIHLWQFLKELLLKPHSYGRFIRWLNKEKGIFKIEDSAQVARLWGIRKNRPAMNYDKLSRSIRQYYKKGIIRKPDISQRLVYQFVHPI
# Summary of the method: as §1
# ETV7 = target: T7, ETV7 (Homo sapiens, UniProt Q9Y603 1-341)
# T7 sequence: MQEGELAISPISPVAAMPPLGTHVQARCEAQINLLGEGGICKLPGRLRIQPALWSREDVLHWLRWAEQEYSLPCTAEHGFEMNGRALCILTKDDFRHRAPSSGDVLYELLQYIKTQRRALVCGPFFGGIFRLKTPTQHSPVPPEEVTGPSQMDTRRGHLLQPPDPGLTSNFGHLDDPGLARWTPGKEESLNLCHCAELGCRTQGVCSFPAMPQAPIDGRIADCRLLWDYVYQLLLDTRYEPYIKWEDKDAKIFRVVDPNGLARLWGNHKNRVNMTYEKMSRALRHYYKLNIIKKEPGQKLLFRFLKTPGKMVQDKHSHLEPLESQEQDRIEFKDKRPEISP
# Summary of the method: as §1
# ETV3 = target: T8, ETV3 (Homo sapiens, UniProt P41162-2 1-143)
# T8 sequence: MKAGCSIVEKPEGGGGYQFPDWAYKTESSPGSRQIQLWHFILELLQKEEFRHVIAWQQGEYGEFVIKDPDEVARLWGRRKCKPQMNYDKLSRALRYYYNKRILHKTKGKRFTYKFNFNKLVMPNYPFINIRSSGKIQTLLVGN
# Summary of the method: as §1
# ETV6 = ETV6 (Homo sapiens, UniProt P41212 1-452)
# Summary of the method: as §1
# ETV1, sequence (P50549 whole entry): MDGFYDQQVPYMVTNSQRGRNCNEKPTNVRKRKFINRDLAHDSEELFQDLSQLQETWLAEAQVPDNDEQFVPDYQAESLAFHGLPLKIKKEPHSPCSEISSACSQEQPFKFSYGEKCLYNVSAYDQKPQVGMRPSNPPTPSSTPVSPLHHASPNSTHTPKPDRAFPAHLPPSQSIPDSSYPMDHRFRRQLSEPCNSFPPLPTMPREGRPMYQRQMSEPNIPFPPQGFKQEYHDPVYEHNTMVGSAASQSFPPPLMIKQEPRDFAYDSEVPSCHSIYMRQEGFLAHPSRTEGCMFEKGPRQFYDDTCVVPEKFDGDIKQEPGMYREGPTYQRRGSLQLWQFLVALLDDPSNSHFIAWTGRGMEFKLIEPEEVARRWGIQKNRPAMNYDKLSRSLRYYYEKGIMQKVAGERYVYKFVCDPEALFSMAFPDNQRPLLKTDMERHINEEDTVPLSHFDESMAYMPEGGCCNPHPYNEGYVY
# ETV6, sequence (P41212 whole entry): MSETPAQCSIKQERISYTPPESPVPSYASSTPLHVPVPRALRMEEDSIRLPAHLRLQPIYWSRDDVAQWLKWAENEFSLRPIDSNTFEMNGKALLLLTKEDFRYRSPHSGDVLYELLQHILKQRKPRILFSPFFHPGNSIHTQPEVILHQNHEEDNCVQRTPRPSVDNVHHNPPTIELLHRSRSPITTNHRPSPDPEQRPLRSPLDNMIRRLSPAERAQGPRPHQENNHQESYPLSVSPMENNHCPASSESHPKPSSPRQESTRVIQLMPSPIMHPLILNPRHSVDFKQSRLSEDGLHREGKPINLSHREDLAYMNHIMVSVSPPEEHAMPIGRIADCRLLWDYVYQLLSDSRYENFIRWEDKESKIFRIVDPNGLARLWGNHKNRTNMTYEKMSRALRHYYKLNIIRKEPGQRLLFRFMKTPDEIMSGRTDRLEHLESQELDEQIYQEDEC
sequence,measurement,setting,value
GCTGGT,binding signal,ELK4,"1.45 fold enrichment (6-mer frequency, TF over GST control)"
same,binding signal,ELF3,"1.16 fold enrichment (6-mer frequency, TF over GST control)"
same,binding signal,ETV1,"1.02 fold enrichment (6-mer frequency, TF over GST control)"
same,binding signal,ERF,"1.14 fold enrichment (6-mer frequency, TF over GST control)"
same,binding signal,ETV3L,"1.19 fold enrichment (6-mer frequency, TF over GST control)"
same,binding signal,ETS2,"1.17 fold enrichment (6-mer frequency, TF over GST control)"
same,binding signal,SPDEF,"1.2 fold enrichment (6-mer frequency, TF over GST control)"
same,binding signal,ETV7,"1.17 fold enrichment (6-mer frequency, TF over GST control)"
same,binding signal,ETV3,"1.29 fold enrichment (6-mer frequency, TF over GST control)"
same,binding signal,ETV6,"1.13 fold enrichment (6-mer frequency, TF over GST control)"
